In the library only some 9.4% were active in any assay of this set; here they are far more common.
SMN2 splice enh = qHTS Assay for Enhancers of SMN2 Splice Variant Expression | HEK293 SMN2-luciferase splicing reporter, luminescence, 30-36 h | Potency, µM (top dose mostly 46.1 µM), for the others: at the highest dose activity change, positive = activation, actives largely listed as activators | 210,000 compounds, 2.8% hits; further: % of control where 0% means no effect; nearly all actives have a fitted effect of over 55% in size
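qHTS luciferase splicing reporter: luminescence rises when SMN2 exon 7 is included in transfected HEK293 cells. Compound exposure lasted 30-36 h at 37C, with 4.5 mM final sodium butyrate as control, followed by a ONE-Glo read.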
FLuc modulator = qHTS profiling assay for firefly luciferase inhibitor/activator using purifed enzyme and Km concentrations of substrates (counterscreen for miR-21 project); Luciferin 4-monooxygenase (Photinus pyralis), P08659; purified FLuc, Km substrates, luminescence inhibition; Potency, µM (highest dose often 57.5 µM), without a hit: at the top dose activity change, negative = inhibition, actives largely listed as inhibitors; 360,000 compounds, 6.9% hits; AID 588342, 2011;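 further: plate controls were vehicle for no effect and reference inhibitor for full effect; nearly all actives have a fitted effect of over 55% in size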
Target sequence (P08659 whole entry, looked up): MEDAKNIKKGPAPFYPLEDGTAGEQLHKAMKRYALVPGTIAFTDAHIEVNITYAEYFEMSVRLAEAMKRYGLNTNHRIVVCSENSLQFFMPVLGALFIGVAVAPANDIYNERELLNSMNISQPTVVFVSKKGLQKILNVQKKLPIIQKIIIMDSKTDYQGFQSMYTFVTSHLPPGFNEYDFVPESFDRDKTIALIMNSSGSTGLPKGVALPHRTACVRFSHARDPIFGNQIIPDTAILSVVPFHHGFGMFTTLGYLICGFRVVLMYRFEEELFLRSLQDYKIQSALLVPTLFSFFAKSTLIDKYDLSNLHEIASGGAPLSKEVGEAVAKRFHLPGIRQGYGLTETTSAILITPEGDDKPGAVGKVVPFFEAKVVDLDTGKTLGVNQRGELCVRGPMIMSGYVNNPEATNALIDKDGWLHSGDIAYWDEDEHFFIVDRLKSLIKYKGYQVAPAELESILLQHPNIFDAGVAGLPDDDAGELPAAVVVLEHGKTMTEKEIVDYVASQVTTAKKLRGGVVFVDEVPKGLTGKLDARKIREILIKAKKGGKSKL
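Biochemical qHTS of compounds, final roughly 60 µM downward over six points, against 10 nM purified firefly luciferase using Km concentrations of substrates (10 uM D-luciferin, 10 uM ATP) in Tris acetate pH 7.5 buffer; luminescence output.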
ELG1 repair inh = qHTS screen for small molecules that inhibit ELG1-dependent DNA repair in human embryonic kidney (HEK293T) cells expressing luciferase-tagged ELG1; HEK293T ELG1-luciferase reporter, luminescence, 16 h; DNA damage induced by 5-fluorouridine; Potency, µM (highest dose often 46.1 µM), for the others: at the top dose activity change, negative = inhibition, usual class: inhibitors; 330,000 compounds, 2.3% hits; AID 504467, 2011; further: on the % scale 0 is the no-effect control and ±100 the full control effect; nearly all actives have a fitted effect of over 55% in size
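Quantitative HTS, concentration-response format. 2,000 cells/well co-treated with 5-fluorouridine and compound, 16 hr in 5% CO2 at 37 °C; ONE-Glo luminescence read after 30 min.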
NPC1 prom act = qHTS Assay for NPC1 Promoter Activators; 320,000 compounds, 2.4% hits; Potency, µM (highest dose often 9.22 µM), for the others: at the top dose activation, hits mostly activators; AID 485313, 2010; Huh7 NPC1 promoter luciferase reporter, 24 h; further: % of control where 0% means no effect; nearly all actives have a fitted effect of over 60% in size
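Quantitative HTS used a cell-based reporter: Huh7 cells stably bearing the NPC1 promoter upstream of luciferase were treated with compounds for 24 h, and promoter activation was read as luminescence.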
Rab9 promoter act = qHTS Assay for Rab9 Promoter Activators; 320,000 compounds, 2.8% hits; Potency, µM (top dose mostly 9.22 µM), inactives show top-dose activation, negative = inhibition, most hits filed as activators; Huh7 Rab9 promoter-luciferase reporter, luminescence, 24 h; further: % of control where 0% means no effect; nearly all actives have a fitted effect of over 60% in size
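Cell-based reporter: Huh7 stable for Rab9 promoter-driven luciferase, plated in reduced-serum medium with 10% FBS at 1500 cells/well, compound-treated 24 h at 37 °C, luminescence read after 10 min reagent.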
ELG1 genotoxic = qHTS screen for small molecules that induce genotoxicity in human embryonic kidney (HEK293T) cells expressing luciferase-tagged ELG1. 330,000 compounds, 1.3% hits. Potency, µM (top dose mostly 46 µM), for the others: at the top dose activity change, positive = activation, actives largely listed as activators. HEK293T ELG1-luciferase reporter, luminescence, 16 h; further: % of control where 0% means no effect; nearly all actives have a fitted effect of over 60% in size
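Screening used a luciferase reporter fused to human ELG1 in HEK293T cells. Luminescence was read on a CCD plate imager after 16 hr exposure and 30 min ONE-Glo incubation.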
* marks the source's active call; other numbers are inactive results; ? = inconclusive; nt = not tested or not shown; [ ] = another dose, or the depositor's remark. The call rests on the fitted dose curve; in most records, active means well fitted curve in the direction sought with a large enough effect; inconclusive means small, poorly fitted or top-dose-only effect, or another doubt; inactive means no such curve, though single readings can be large; an effect the other way counts as inactive or inconclusive. Potency means the concentration at half of the fitted maximal effect.

SMILES	SMN2 splice enh	FLuc modulator	ELG1 repair inh	NPC1 prom act	Rab9 promoter act	ELG1 genotoxic
Cc1cc(Br)ccc1SCC(=O)N1CCN(S(=O)(=O)c2ccccc2)CC1	nt	13µM*	?	?	?	16µM*
COC(=O)/C=C/c1ccc(C(=O)NCC(=O)N[C@@H](CCC(=O)OC)C(=O)N[C@@H](CC(C)C)C(N)=O)cc1	6%	nt	nt	nt	nt	nt
Cc1ccc2c(CC(=O)N3CCN(c4cccc(Cl)c4)CC3)coc2c1	4%	2%	nt	nt	nt	nt
O=C(c1cc(-c2ccccc2)nc2ccccc12)N1CCCc2ccccc21	-12%[1.84 µM]	17µM*	18µM*	-1%	11%	-3%
Cc1cccc(C)c1OCC(=O)NCC1(N(C)C)CCCCC1	nt	-4%	nt	nt	nt	nt
Cc1nc2ccccc2cc1OCc1ccccc1	-63%	17µM*	29%	-9%	-12%	-2%
CCOC(=O)CSc1nc(N)nc(C)c1Cl	nt	24µM*	10%	1%	-2%	-4%
Cc1c(Cl)cccc1NC(=O)C(=O)NCCc1csc(-c2cccc(F)c2)n1	nt	0%	nt	nt	nt	nt
CCOc1cc(/C=C2\C(=N)N3N=C(S(=O)(=O)CC)SC3=NC2=O)ccc1OC(=O)c1ccco1	nt	-12%	?	2%	-2%	9%
CC(=O)CSc1nnc(-c2ccc3c(c2)OCO3)o1	14µM*	6.7µM*	?	?	2.8µM*	?
CCOC(=O)Cc1ccc(NC(=O)n2ncc3cc(Cl)ccc32)cc1	nt	-12%	nt	nt	nt	nt
CCc1nnc(NC(=O)c2cc(Cl)ccn2)s1	nt	15µM*	?	2.2µM*	2.5µM*	16µM*
O=C(CN1C(=O)C2(SCC(=O)N2c2ccc(F)cc2)c2ccccc21)NC1CCCCC1 (stereo unspecified)	nt	1%	nt	nt	nt	nt
COC(=O)c1sccc1S(=O)(=O)N(CC(=O)NCc1ccc(F)cc1)c1ccc(Cl)cc1	nt	-12%	nt	nt	nt	nt
O=C(c1cc(C(F)(F)F)cc(C(F)(F)F)c1)N1CCC2(CC1)CN(c1ccccc1)C2	-20%	nt	nt	nt	nt	nt
Cc1cccc2c(N=NC(=O)c3ccc(NS(=O)(=O)c4cccs4)cc3)c(O)[nH]c12	nt	0.43µM*	?	?	?	14%
CN1CCN(c2ncc3nc(-c4cccs4)c(=O)n(C[C@H]4CCCO4)c3n2)CC1	-12%	nt	nt	nt	nt	nt
FC(F)(F)c1cnc(C(c2ccccn2)c2ncn[nH]2)c(Cl)c1 (stereo unspecified)	-79%	-1%	26µM*	-2%	-2%	4%
Cc1ccc(-c2nc(Nc3ccc(N4CCOCC4)cc3)c3ccccc3n2)cc1	nt	24µM*	23µM*	0%	-3%	-7%
Cc1ccc(NC(=O)c2c(Cl)nc3ccccn23)cc1	13µM*	11µM*	?	19%	?	?
COc1ccc(C(=O)Nc2cc(C)nn2-c2nc3ccccc3[nH]2)c(OC)c1	22%	-3%	23µM*	7%	1%	-17%
Nc1ccc(NC(=O)NC2CCCCC2)cc1	nt	?	?	24%	?	?
Cc1ccccc1NC(=O)CSc1ncc2c(n1)-c1ccccc1N(C)S2(=O)=O	nt	-8%	nt	nt	nt	nt
Cc1cccc(-c2ncc(S(=O)(=O)C(C)(C)C)c(N)n2)c1	nt	?	?	4µM*	3.2µM*	11%
c1ccc(-c2nnc(-c3ccncc3)o2)cc1	18%	?	?	?	3.2µM*	11%
SMILES	SMN2 splice enh	FLuc modulator	ELG1 repair inh	NPC1 prom act	Rab9 promoter act	ELG1 genotoxic
CCn1c(=O)n(CC)c2cc(S(N)(=O)=O)c(C)cc21	16%	2%[2.3 µM]	13%	0%	0%	4%
O=C1c2cccc3cccc(c23)C(=O)N1CCN1CCN(CC(O)COCc2ccc(Cl)cc2)CC1 (stereo unspecified)	-25%	2%	21µM*	-4%	-8%	-5%
CCOc1ccc(NC(=O)Cn2nnc(C(=O)NCCc3ccccc3)c2N)cc1	-2%	0%	nt	nt	nt	nt
CCCCSCCCNC(=O)c1c[nH]c2ccc(S(=O)(=O)Nc3cccc(OC)c3)cc2c1=O	nt	-18%	nt	nt	nt	nt
N/C(=N\OC(=O)c1ccc(F)cc1)c1ccc(Br)cc1	19%	2.7µM*	?	?	?	?
CCN(CC(=O)Nc1ccc2c(c1)OCCO2)C(=O)/C=C/c1ccccc1	?	?	19%	2%	-9%	-16%
CCOC(=O)c1scc(-c2ccccc2)c1S(=O)(=O)N1CCN(c2ccc(Cl)cc2)CC1	nt	1%	nt	nt	nt	nt
COc1ccc(N2C(=O)c3ccccc3C2=O)cc1	11%	?	13%	0%	0%	5%
C/C(=N\OC(=O)c1ccc(F)cc1)c1ccc(F)c(F)c1	nt	1.7µM*	7%	0%	?	0%
CO/S(=N\S(=O)(=O)c1ccc(Cl)cc1)c1ccc([N+](=O)[O-])cc1 (stereo unspecified)	nt	nt	nt	5%[46.1 µM]	-8%[46.1 µM]	nt
Cc1ccc(NC(=O)CN2C(=O)NC(C)(c3ccc4c(c3)OCO4)C2=O)cc1 (stereo unspecified)	nt	nt	-6%	nt	nt	-1%
N/C(=N\c1nc2ccccc2o1)NC(=O)c1ccc(Cl)cc1	?	6%	?	-1%	-1%	12%
CC(NC(=O)Nc1ccc2c(c1)OCO2)C1CCCO1 (stereo unspecified)	?	17µM*	?	?	?	13%
O=C(Nc1nnc(S(=O)(=O)N2CCCC2)s1)c1cccc([N+](=O)[O-])c1	nt	15µM*	?	25%	22%	7%
c1ccc2c(c1)CCN(c1ncnc3c1[nH]c1ccccc13)C2	nt	-5%	9.2µM*	-17%	-26%	-34%
COc1cc2c(cc1OC)CN(C(=O)/C=C/c1ccccc1[N+](=O)[O-])CC2	nt	0%	13µM*	-25%	-11%	-8%
Cc1ccc(SCc2cc(=O)[nH]c(SCC(=O)Nc3cc(Cl)ccc3Cl)n2)cc1	-8%	27µM*	12%	-2%	-5%	-1%
CCOc1ccccc1NC(=O)N1c2ccccc2Sc2ccccc21	?	-2%	nt	nt	nt	nt
Cc1[nH]c2ccccc2c1C(=O)COC(=O)C1CCC1	nt	15µM*	-4%	-2%	1%	0%
Brc1ccc(/C=N/Nc2ccccn2)cc1	nt	6.7µM*	?	?	3.5µM*	?
Cc1c(C(=O)OCC(=O)c2ccc3c(c2)OCCO3)oc2ccccc12	-11%	9.5µM*	?	12%	22%	7%
COc1ccc(NC(=O)CSc2nccn2Cc2ccco2)cc1	nt	24µM*	?	2.5µM*	3.5µM*	16µM*
COc1ccc(-n2ncc3c(N(C)C4CCCCC4)ncnc32)cc1	nt	0.17µM*	?	-16%	-10%	?

Assay outcomes (PubChem)
